In PubChem BioAssay (NCI):
This is part of a sample that, as a whole, favours compounds with a hit. Of some 79,000 tested, about 15% had one in any assay. A number with no mark means an inactive call. Activity calls are given as the source filed them. No stated cut-off is given here; in the data, active means growth inhibition above about 70%; inactive means the rest.

How the values were obtained:
[1] = NCI Yeast Anticancer Drug Screen. Data for the wt1 strain (AID 149);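 further: 0% = growth of vehicle-treated wt1 cultures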; conditions: S. cerevisiae wt1 strain (SPY 50644) growth inhibition, active compounds read high
Outline: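 The wt1 strain was treated with compounds, and growth was compared with vehicle-treated cultures to give inhibition.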

[2] = NCI Yeast Anticancer Drug Screen. Data for the rad50EPP+ strain (AID 151);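 further: 0% = growth of vehicle-treated control cultures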; conditions: S. cerevisiae rad50 mutant strain, active compounds read high
Outline: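 Measured: growth inhibition of rad50EPP+ yeast. Reference: vehicle-treated controls. Screen uses strains with defined genetic alterations in DNA damage repair or cell cycle control.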

[3] = NCI Yeast Anticancer Drug Screen. Data for the mgt1 strain (AID 153); conditions: S. cerevisiae mgt1 mutant growth inhibition, active compounds read high
Outline: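 Compounds were applied to mgt1 mutant yeast, and growth was then compared against vehicle-treated control cultures to give percent inhibition.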

[4] = NCI Yeast Anticancer Drug Screen. Data for the rad50 strain (AID 155);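 further: 0% = growth of vehicle-only cultures of the same strain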; conditions: S. cerevisiae rad50 strain growth inhibition, active compounds read high
Outline: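 Cells are treated with compound, grown, and their growth is then scored against vehicle-only cultures of the same repair-deficient yeast strain.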

[5] = NCI Yeast Anticancer Drug Screen. Data for the mec2-1 strain (AID 157); conditions: S. cerevisiae mec2-1 strain, active compounds read high
Outline: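 Compounds were applied to mec2-1 yeast cells. Their growth was then compared with that of vehicle-treated cultures to give growth inhibition.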

[6] = NCI Yeast Anticancer Drug Screen. Data for the rad14 strain (AID 159);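 further: 0% = growth of vehicle-treated control cultures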; conditions: S. cerevisiae rad14 strain growth inhibition, active compounds read high
Outline: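 Readout: yeast growth inhibition, referenced to vehicle-only cultures. Strain bears a defined alteration in DNA damage repair.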

[7] = NCI Yeast Anticancer Drug Screen. Data for the sgs1 mgt1 strain (AID 161);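 further: 0% = growth of cultures given vehicle only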; conditions: S. cerevisiae sgs1 mgt1 strain, active compounds read high
Outline: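 Yeast cells carrying a defined DNA-repair defect were exposed to test compounds. Growth inhibition was measured relative to vehicle-treated controls.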

[8] = NCI Yeast Anticancer Drug Screen. Data for the CLN2oe strain (AID 163);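 further: 0% = growth of vehicle-only control cultures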; conditions: S. cerevisiae CLN2oe strain, active compounds read high
Outline: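 Cells of an engineered yeast line with disturbed cell-cycle regulation are treated with compound. Inhibition of growth is then calculated relative to the vehicle-treated reference.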

[9] = NCI Yeast Anticancer Drug Screen. Data for the cln2 rad14 strain (AID 165);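 further: 0% = growth equal to vehicle treated cultures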; conditions: S. cerevisiae cln2 rad14 strain, active compounds read high
Outline: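 Strain: cln2 rad14 yeast, altered in cell cycle control and DNA damage repair. Read-out: growth inhibition vs vehicle.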

[10] = NCI Yeast Anticancer Drug Screen. Data for the bub3 strain (AID 167); conditions: S. cerevisiae bub3 mutant strain, active compounds read high
Outline: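 Part of a panel of yeast mutants defective in DNA damage repair or cell cycle regulation. Each strain is grown with compound, and inhibition is calculated relative to solvent-treated cultures.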

[11] = NCI Yeast Anticancer Drug Screen. Data for the wt2 strain (AID 169);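 further: 0% = growth of vehicle-treated yeast cultures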; conditions: S. cerevisiae wt2 strain growth inhibition, active compounds read high
Outline: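 Growth of compound-treated yeast is measured and expressed as inhibition relative to vehicle-only controls.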

[12] = NCI Yeast Anticancer Drug Screen. Data for the mlh1 strain (AID 171);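 further: 0% = growth of vehicle-treated control cultures of the same strain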; conditions: S. cerevisiae mlh1 strain growth inhibition, active compounds read high
Outline: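 Test agents were incubated with yeast bearing a defined DNA damage repair or cell cycle control alteration; values are growth inhibition normalised to vehicle-treated cultures.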

[13] = NCI Yeast Anticancer Drug Screen. Data for the sgs1 strain (AID 173);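 further: 0% = growth of vehicle-only control cultures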; conditions: S. cerevisiae sgs1 mutant, active compounds read high
Outline: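 Strain with an altered DNA repair or cell cycle pathway exposed to compound. Growth then measured. Value = inhibition versus vehicle control.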

[14] = NCI Yeast Anticancer Drug Screen. Data for the mlh1 rad18 strain (AID 175); conditions: S. cerevisiae mlh1 rad18 strain growth inhibition, active compounds read high
Outline: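 A repair-deficient yeast strain is exposed to test compound, and growth is scored relative to vehicle-treated controls.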

[15] = NCI Yeast Anticancer Drug Screen. Data for the rad18 strain (AID 177); conditions: S. cerevisiae rad18 mutant growth inhibition, active compounds read high
Outline: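 DNA-repair-defective yeast; compound treatment; growth inhibition scored against vehicle.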

[16] = at 5.0 µM (retest, dose inferred, filed as 0.5)
[17] = at 50.0 µM (retest, dose inferred, filed as 5.0)

## COc1ccc2cc(CN3CCC(C4CCN(Cc5ccc6cc(OC)ccc6c5)CC4)CC3)ccc2c1
[1]; at 1.2 µM
  growth inhibition: -1%
[1]; at 3.7 µM
  growth inhibition: -16%
[1]; at 11.0 µM
  growth inhibition: 5%
[1]; at 33.0 µM
  growth inhibition: 8%
[1]; at 100.0 µM
  growth inhibition: 98% (active)
[2]; at 1.2 µM
  growth inhibition: -17%
[2]; at 3.7 µM
  growth inhibition: -14%
[2]; at 11.0 µM
  growth inhibition: -12%
[2]; at 33.0 µM
  growth inhibition: -2%
[2]; at 100.0 µM
  growth inhibition: 98% (active)
[3]; at 1.2 µM
  growth inhibition: -9%
[3]; at 3.7 µM
  growth inhibition: -5%
[3]; at 11.0 µM
  growth inhibition: 0%
[3]; at 33.0 µM
  growth inhibition: 4%
[3]; at 100.0 µM
  growth inhibition: 97% (active)
[4]; at 1.2 µM
  growth inhibition: -2%
[4]; at 3.7 µM
  growth inhibition: 5%
[4]; [16]
  growth inhibition: 1%
[4]; at 11.0 µM
  growth inhibition: 9%
[4]; at 33.0 µM
  growth inhibition: 26%
[4]; [17]
  growth inhibition: 38%
[4]; at 50.0 µM
  growth inhibition: 88.8% (active)
[4]; at 100.0 µM
  growth inhibition: 97% (active)
[5]; at 1.2 µM
  growth inhibition: -17%
[5]; at 3.7 µM
  growth inhibition: -40%
[5]; [16]
  growth inhibition: -2%
[5]; at 11.0 µM
  growth inhibition: -40%
[5]; at 33.0 µM
  growth inhibition: -31%
[5]; [17]
  growth inhibition: 22%
[5]; at 50.0 µM
  growth inhibition: 75.7% (active)
[5]; at 100.0 µM
  growth inhibition: 98% (active)
[6]; at 1.2 µM
  growth inhibition: -19%
[6]; at 3.7 µM
  growth inhibition: -13%
[6]; at 11.0 µM
  growth inhibition: -22%
[6]; at 33.0 µM
  growth inhibition: 9%
[6]; at 100.0 µM
  growth inhibition: 97% (active)
[7]; [16]
  growth inhibition: 7%
[7]; [17]
  growth inhibition: 4%
[7]; at 50.0 µM
  growth inhibition: 83.2% (active)
[8]; at 1.2 µM
  growth inhibition: 16%
[8]; at 3.7 µM
  growth inhibition: 29%
[8]; at 11.0 µM
  growth inhibition: 19%
[8]; at 33.0 µM
  growth inhibition: 36%
[8]; at 100.0 µM
  growth inhibition: 98% (active)
[9]; [16]
  growth inhibition: 19%
[9]; [17]
  growth inhibition: -48%
[9]; at 50.0 µM
  growth inhibition: 64.3%
[10]; at 1.2 µM
  growth inhibition: -32%
[10]; at 3.7 µM
  growth inhibition: -35%
[10]; [16]
  growth inhibition: 19%
[10]; at 11.0 µM
  growth inhibition: -28%
[10]; at 33.0 µM
  growth inhibition: -20%
[10]; [17]
  growth inhibition: 0%
[10]; at 50.0 µM
  growth inhibition: 89% (active)
[10]; at 100.0 µM
  growth inhibition: 98% (active)
[11]; at 1.2 µM
  growth inhibition: 0%
[11]; at 3.7 µM
  growth inhibition: 15%
[11]; at 11.0 µM
  growth inhibition: 7%
[11]; at 33.0 µM
  growth inhibition: -3%
[11]; at 100.0 µM
  growth inhibition: 98% (active)
[12]; at 1.2 µM
  growth inhibition: -12%
[12]; at 3.7 µM
  growth inhibition: -15%
[12]; at 11.0 µM
  growth inhibition: -17%
[12]; at 33.0 µM
  growth inhibition: -26%
[12]; at 100.0 µM
  growth inhibition: 97% (active)
[13]; at 1.2 µM
  growth inhibition: 14%
[13]; at 3.7 µM
  growth inhibition: 8%
[13]; at 11.0 µM
  growth inhibition: 12%
[13]; at 33.0 µM
  growth inhibition: 3%
[13]; at 100.0 µM
  growth inhibition: 98% (active)
[14]; [16]
  growth inhibition: -8%
[14]; [17]
  growth inhibition: 80% (active)
[14]; at 50.0 µM
  growth inhibition: -19.2%
[15]; at 1.2 µM
  growth inhibition: 0%
[15]; at 3.7 µM
  growth inhibition: 0%
[15]; at 11.0 µM
  growth inhibition: 3%
[15]; at 33.0 µM
  growth inhibition: 22%
[15]; at 100.0 µM
  growth inhibition: 98% (active)

## O=C(Nc1ccn(C2CC(O)C(COC(c3ccccc3)(c3ccccc3)c3ccccc3)O2)c(=O)n1)c1ccccc1 (stereo unspecified)
[1]; at 1.2 µM
  growth inhibition: -40%
[1]; at 3.7 µM
  growth inhibition: -22%
[1]; at 11.0 µM
  growth inhibition: 94% (active)
[1]; at 33.0 µM
  growth inhibition: 94% (active)
[1]; at 100.0 µM
  growth inhibition: 89% (active)
[2]; at 1.2 µM
  growth inhibition: -26%
[2]; at 3.7 µM
  growth inhibition: -10%
[2]; at 11.0 µM
  growth inhibition: -9%
[2]; at 33.0 µM
  growth inhibition: 10%
[2]; at 100.0 µM
  growth inhibition: -15%
[3]; at 1.2 µM
  growth inhibition: -22%
[3]; at 3.7 µM
  growth inhibition: 14%
[3]; at 11.0 µM
  growth inhibition: 81% (active)
[3]; at 33.0 µM
  growth inhibition: 82% (active)
[3]; at 100.0 µM
  growth inhibition: 79% (active)
[4]; at 1.2 µM
  growth inhibition: -44%
[4]; at 3.7 µM
  growth inhibition: 20%
[4]; [16]
  growth inhibition: 85% (active)
[4]; at 11.0 µM
  growth inhibition: 89% (active)
[4]; at 33.0 µM
  growth inhibition: 87% (active)
[4]; [17]
  growth inhibition: 94% (active)
[4]; at 50.0 µM
  growth inhibition: 43.2%
[4]; at 100.0 µM
  growth inhibition: 83% (active)
[5]; at 1.2 µM
  growth inhibition: -43%
[5]; at 3.7 µM
  growth inhibition: -1%
[5]; [16]
  growth inhibition: 64%
[5]; at 11.0 µM
  growth inhibition: 91% (active)
[5]; at 33.0 µM
  growth inhibition: 91% (active)
[5]; [17]
  growth inhibition: 83% (active)
[5]; at 50.0 µM
  growth inhibition: 97.6% (active)
[5]; at 100.0 µM
  growth inhibition: 88% (active)
[6]; at 1.2 µM
  growth inhibition: -32%
[6]; at 3.7 µM
  growth inhibition: 9%
[6]; at 11.0 µM
  growth inhibition: 78% (active)
[6]; at 33.0 µM
  growth inhibition: 81% (active)
[6]; at 100.0 µM
  growth inhibition: 78% (active)
[7]; [16]
  growth inhibition: 50%
[7]; [17]
  growth inhibition: 94% (active)
[7]; at 50.0 µM
  growth inhibition: 37.6%
[8]; at 1.2 µM
  growth inhibition: -15%
[8]; at 3.7 µM
  growth inhibition: 36%
[8]; at 11.0 µM
  growth inhibition: 96% (active)
[8]; at 33.0 µM
  growth inhibition: 94% (active)
[8]; at 100.0 µM
  growth inhibition: 92% (active)
[9]; [16]
  growth inhibition: 83% (active)
[9]; [17]
  growth inhibition: 96% (active)
[9]; at 50.0 µM
  growth inhibition: 92.8% (active)
[10]; at 1.2 µM
  growth inhibition: -34%
[10]; at 3.7 µM
  growth inhibition: -11%
[10]; [16]
  growth inhibition: 89% (active)
[10]; at 11.0 µM
  growth inhibition: 81% (active)
[10]; at 33.0 µM
  growth inhibition: 84% (active)
[10]; [17]
  growth inhibition: 95% (active)
[10]; at 50.0 µM
  growth inhibition: 81.5% (active)
[10]; at 100.0 µM
  growth inhibition: 82% (active)
[11]; at 1.2 µM
  growth inhibition: -15%
[11]; at 3.7 µM
  growth inhibition: 1%
[11]; at 11.0 µM
  growth inhibition: 81% (active)
[11]; at 33.0 µM
  growth inhibition: 84% (active)
[11]; at 100.0 µM
  growth inhibition: 79% (active)
[12]; at 1.2 µM
  growth inhibition: -43%
[12]; at 3.7 µM
  growth inhibition: -19%
[12]; at 11.0 µM
  growth inhibition: 74% (active)
[12]; at 33.0 µM
  growth inhibition: 79% (active)
[12]; at 100.0 µM
  growth inhibition: 74% (active)
[13]; at 1.2 µM
  growth inhibition: 6%
[13]; at 3.7 µM
  growth inhibition: 3%
[13]; at 11.0 µM
  growth inhibition: 84% (active)
[13]; at 33.0 µM
  growth inhibition: 85% (active)
[13]; at 100.0 µM
  growth inhibition: 79% (active)
[14]; [16]
  growth inhibition: 87% (active)
[14]; [17]
  growth inhibition: 95% (active)
[14]; at 50.0 µM
  growth inhibition: 94.8% (active)
[15]; at 1.2 µM
  growth inhibition: -35%
[15]; at 3.7 µM
  growth inhibition: 21%
[15]; at 11.0 µM
  growth inhibition: 86% (active)
[15]; at 33.0 µM
  growth inhibition: 85% (active)
[15]; at 100.0 µM
  growth inhibition: 83% (active)
